Source: PubChem (The Scripps Research Institute Molecular Screening Center)
OPRM1-OPRD1 ag: OPRM1-OPRD1 heterodimerization agonism; P35372+P41143; cells, luminescence; activation, % at 9.3 µM; hit rate 0.3% among 340,000; AID 504326
HTR5A inv ag: inverse agonist of human HTR5A in OPRM1-OPRD1 counter-screen; inhibition, % at 9.3 µM; AID 504634; hit rate 0.083% among 340,000; HTR5A cell line, luminescence, inverse agonism; in the data active = inhibition mostly above about 23%, no sharp cut-off; inactive = mostly below about 18%
Target sequence (P47898 whole entry, looked up): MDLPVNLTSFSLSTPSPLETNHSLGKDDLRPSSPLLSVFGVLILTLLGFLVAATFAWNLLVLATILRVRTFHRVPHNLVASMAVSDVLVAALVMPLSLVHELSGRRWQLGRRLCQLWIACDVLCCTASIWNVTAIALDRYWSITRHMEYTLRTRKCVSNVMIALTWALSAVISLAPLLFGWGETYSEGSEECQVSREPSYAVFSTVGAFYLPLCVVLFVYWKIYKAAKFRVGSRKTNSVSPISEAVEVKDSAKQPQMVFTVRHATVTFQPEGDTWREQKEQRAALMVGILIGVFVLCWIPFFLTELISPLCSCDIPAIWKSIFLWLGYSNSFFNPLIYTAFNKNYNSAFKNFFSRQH
HTR5A ag ctr: counter-screen for OPRM1-OPRD1 agonists: human HTR5A agonism. P47898. HTR5A agonist assay, luminescence, cell-based. activation, % at 9.3 µM. hit rate 0.61% among 340,000. AID 504692; in the data active = activation mostly above about 9.5%, no sharp cut-off; inactive = mostly below about 7.6%
MOR-DOR inv ag: mu-delta opioid heterodimer inverse agonism. cell-based MOR-DOR heterodimer luminescence. inhibition, % at 9.3 µM. hit rate 0.21% among 340,000. AID 504357; in the data active = inhibition above about 22%, passing the limit was not always enough
OPRM1-D1 ag cf: OPRM1-OPRD1 heterodimer agonism, confirmation | cells, MOR-DOR heterodimerization, luminescence complementation | activation, % at 9.3 µM | hit rate 45% among 830 | shares compounds with OPRM1-OPRD1 ag | AID 504904
HTR5A ag counter: HTR5A agonism, opioid heterodimer counter-screen; AID 504905; activation, % at 9.3 µM; shares compounds with OPRM1-OPRD1 ag; HTR5A agonist counterscreen, cell luminescence; hit rate 8% among 830; in the data active = activation above about 17%
Hits are given with their value; n = inactive; x = no result given. Sampled rows, rich in hits. Any-hit rate of the full collection: about 1.1%. Cut-off read from the data, not from the text of the source, unless noted: active = activation above about 18%; inactive = the rest.

SMILES | OPRM1-OPRD1 ag | HTR5A inv ag | HTR5A ag ctr | MOR-DOR inv ag | OPRM1-D1 ag cf | HTR5A ag counter
Cc1ccc2c(c1)c1c3n2CCNC3CCC1 (configuration not stated) | n | n | n | n | x | x
CCOC(=O)C1(CCOc2ccccc2)CCN(Cc2cccc3c2OCO3)CC1 | 18.1 | n | n | n | n | n
O=C(COC(=O)C1=COCCO1)NCc1ccc(Cl)cc1 | n | n | 13 | n | x | x
CC(=O)Nc1ccc(NC(=O)c2cc([N+](=O)[O-])cc([N+](=O)[O-])c2)cc1 | n | n | n | n | x | x
COc1ccc(N2CCN(C(=O)c3c(-c4c(F)cccc4Cl)noc3C)CC2)cc1 | n | n | n | n | x | x
Cc1cc(=O)oc2cc(OC(C)C)ccc12 | n | n | n | n | x | x
CCN(CC)c1ccc(/C=C2\C(=O)c3ccc(C(=O)O)cc3C2=O)cc1 | 21.1 | n | n | n | n | n
CC(=O)NC(=S)NNC(=O)CCc1ccccc1 | n | n | n | n | x | x
CC1CCN(S(=O)(=O)c2ccc3c(c2)C(=NO)c2cc(S(=O)(=O)N4CCC(C)CC4)ccc2-3)CC1 | 30 | n | n | n | n | n
C#CCOCCOCCOCCNc1nc(N2CCN(C(=O)[C@H](CCCCN)n3cc(CCCC)nn3)CC2)nc(N2CCN(C(=O)[C@H](CCCCN)n3cc(CCC(=O)O)nn3)CC2)n1 | n | n | n | n | x | x
Nc1c(NCCN2CCCCC2)c2ccccc2oc1=O | 53 | n | n | n | n | n
Cc1ccc(Cl)cc1N(CC(=O)NC1CCCC1)C(=O)c1csnn1 | n | n | n | n | x | x
CC(=O)NS(=O)(=O)c1ccc(NC(=O)COc2cccc3c2OC(C)(C)C3)cc1 | n | n | n | n | x | x
CN(C)c1ccc(/C=C2\SC(=S)N(Nc3ncc(C(F)(F)F)cc3Cl)C2=O)cc1 | n | n | n | n | x | x
COc1cccc(-c2nc(NCc3ccco3)c3ccccc3n2)c1O | 26 | n | n | n | n | 24
Cc1cnc(C(=O)OCC(=O)N2CCN(S(=O)(=O)c3ccc(Cl)cc3)CC2)cn1 | n | n | n | n | x | x
Nc1c(N(Cc2ccccc2)C(=O)COc2cccc(Cl)c2)c(=O)[nH]c(=O)n1Cc1ccccc1 | 21 | n | n | n | n | n
CC(=O)Nc1ccc(S(=O)(=O)N2CCN(S(=O)(=O)N3CCC(C)CC3)CC2)cc1 | n | n | n | n | x | x
CCOc1ccc(C2C(C#N)=C(N)N(c3sc4c(c3C#N)CCCC4)C3=C2C(=O)CCC3)cc1 (configuration not stated) | 79.4 | n | n | n | n | n
C(C#CCCCCCCCCC[n+]1ccccc1)#CCCCCCCCCC[n+]1ccccc1 | n | n | n | n | x | x
c1cncc(CNc2nc(-c3cccnc3)nc3ccccc23)c1 | n | n | n | n | x | x
Cc1ccc(C(=O)C2C(c3ccc(-c4ccccc4[N+](=O)[O-])o3)NC(=O)NC2(O)C(F)(F)F)cc1 (configuration not stated) | 21 | n | n | n | n | n
COc1ccc(/C=C/C(=O)OCC(=O)Nc2cccc(S(=O)(=O)NC3=NCCCCC3)c2)cc1 | n | n | n | n | x | x
Cc1ccc2[nH]c3c(N4CCc5ccccc5C4)ncnc3c2c1 | 371 | n | n | n | n | 19
CCOC(=O)N1CCN(c2c(NCCCN(C)c3ccccc3)c(=O)c2=O)CC1 | n | n | n | n | x | x
SMILES | OPRM1-OPRD1 ag | HTR5A inv ag | HTR5A ag ctr | MOR-DOR inv ag | OPRM1-D1 ag cf | HTR5A ag counter
COc1ccc(-c2nc(CN3CCC(C(=O)NC4CCCC4)CC3)c(C)o2)cc1OC | 110.0 | n | n | n | 18.2 | n
CO/N=C/CC(=O)c1cnc(-c2ccc(Cl)cc2)s1 | n | n | n | n | x | x
O=C(Nc1ccccc1)c1ccc(NC2CCCCC2)c(S(=O)(=O)N2CCOCC2)c1 | 37 | n | n | n | 43 | n
C/C(=N\NS(=O)(=O)c1ccc(Cl)c([N+](=O)[O-])c1)c1cc2ccccc2o1 | n | n | n | n | x | x
c1ccc(CN2CCN(C(c3ccccc3)c3ccccc3)CC2)cc1 | 26.2 | n | n | n | 19.2 | n
CC(CCc1ccccc1)NC(=O)c1ccc(NC(=O)c2ccccc2)cc1 (configuration not stated) | 25.5 | n | n | n | n | n
COC(=O)c1ccccc1NC(=O)COC(=O)/C=C/c1ccco1 | 21.4 | n | n | n | n | n
CCCCCCn1c(SCC(=O)Nc2cc(C)on2)nc2ccccc2c1=O | 21.1 | n | n | n | 25.9 | 17.1
Cc1cc(NC(=O)CSc2nc3c(c(=O)n2C)SCC3)no1 | n | n | n | n | x | x
CCOC(=O)c1ccc(N=c2scc(C)n2CC)cc1 | n | n | 12.9 | n | x | x
NC(=O)c1ccsc1NC(=O)COC(=O)C1CC2CCCC(C1)C2=O (configuration not stated) | n | n | n | n | x | x
Cc1ccc(/C([O-])=C(/C(=S)Nc2ccc(SC(F)F)cc2)[n+]2ccccc2)cc1[N+](=O)[O-] | 24 | n | n | n | n | n
Nc1nonc1C(=O)NCCNCc1c(OCc2ccccc2F)ccc2ccccc12 | 22.3 | n | n | n | 121.5 | n
OCC1(CCc2ccccc2)CCN(Cc2cc(Cl)ccc2O)CC1 | n | n | n | n | x | x
COCC1CCN(Cc2cn(-c3ccccc3F)nc2-c2cc(C)sc2C)CC1 | 42 | n | n | n | 55 | n
CCn1c(C)nc2cc(C(=O)N/N=C/c3cccc(OC)c3O)ccc21 | n | n | n | n | x | x
Cc1ccc(C)c(-n2cc(CNCCCn3cccn3)c(-c3ccccc3)n2)c1 | 242.7 | n | n | n | 218.2 | n
Cc1ccc2cc(NC(=O)c3cccc(F)c3)ccc2n1 | n | n | n | n | x | x
Oc1ccccc1C1SC(c2ccccc2O)SC(c2ccccc2O)S1 (configuration not stated) | 22 | n | n | n | 20 | n
N#CCC(=O)N/N=C/c1cn(Cc2ccc(Cl)c(Cl)c2)c2ccccc12 | 19.0 | n | n | n | n | n
O=C(CCCCCn1c(=S)[nH]c2cc3c(cc2c1=O)OCO3)N1CCN(c2ccccc2)CC1 | n | n | n | n | x | x
CC(=O)c1ccc(NC(=O)Nc2ccc3c(c2)N(C)C(=O)CS3)cc1 | 50 | n | n | n | 120 | n
Cc1nc2ccccc2c2oc(C(=O)Nc3ccc4c(c3)OCCO4)cc12 | n | n | n | n | x | x
COc1ccccc1CNC(=O)OCc1nccnc1C(=O)Nc1ccc(Br)cn1 | n | n | n | n | x | x
CC1(C)Cc2c(cnn2-c2cccc(F)c2)C(NC(=O)c2ccc(=O)[nH]n2)C1 (configuration not stated) | n | n | n | n | x | x
